Assay outcomes (PubChem BioAssay)
Dicer inh = blocks human Dicer maturation of pre-miR-21; Q9UPY3; cat-ELCCA pre-miR-21 Dicer processing, chemiluminescence; hits give high values; z-score at 25 µM; 6% of 47,000 active; AID 1347074; in the data active = z-score above about 3, passing the limit was not always enough;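 also: higher signal means more uncleaved substrate so more Dicer inhibition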
Large screens that a line does not name were inactive. Many of the other results were omitted from the sample, so hits are more common in it than they were.

CC(C)(C)NC(=S)Nc1cc(C(F)(F)F)cc(C(F)(F)F)c1	none
O=C(Nc1ccccc1)N1CCSCC1	none
O=C1c2cc3ccccc3cc2C(=O)C1c1ccccc1	Dicer inh 4
Cn1c(=O)c2c(nc(N3CCCCC3)n2Cc2ccccc2F)n(C)c1=O	none
CCOC(=O)c1nnn2c1nc(Sc1nc3ccccc3[nH]1)c1ccccc12	none
O=C(NC1CCSC1=O)c1ccc(C(=O)NC2CCSC2=O)cc1 (stereo unspecified)	none
CCn1ncc(CNC(=O)c2cnn3c(C(F)F)cc(-c4ccc(C)cc4)nc23)c1C	none
CSc1scc(NC(=O)Nc2ccc(OC(F)(F)F)cc2)c1S(=O)(=O)C(C)C	none
O=C(c1ccc([N+](=O)[O-])o1)N1CCN(c2cccc(Cl)c2)CC1	none
CC(C)n1c2ccc(F)cc2c2nc3ccccc3nc21	none
CCOc1ccccc1CNc1nc2ccccc2n1CCN(CC)CC	Dicer inh 5.3
Oc1ccccc1-c1nc(/C=C/c2cccs2)nn1-c1ccccc1	none
Cc1cc(-c2ccccc2)nc2oc3c(=O)[nH]cnc3c12	none
CC1=C(C(=O)Nc2ccccn2)C(c2ccc(Br)cc2)C2=C(CC(C)(C)CC2=O)N1 (stereo unspecified)	Dicer inh 4.09
O=C(NNC(=S)NCCc1ccccc1)c1ccncc1	none
COC(=O)C1=C(C)N(c2ccc(F)cc2)CC1=O	Dicer inh 3.2
CC(=O)c1ccc(SC(C)C)c([N+](=O)[O-])c1	none
CCOC(=O)c1csc(-c2cn(-c3ccccc3)c(=O)n(C)c2=O)n1	none
Cc1ccc(-c2cc3nc(-c4ccncc4)cc(C(F)(F)F)n3n2)cc1	none
COCCN1CN=C(NS(=O)(=O)c2ccc(C)cc2)NC1	none
c1ccc(-c2cc(N3CCOCC3)nn2-c2ccccc2)cc1	none
CSC1=N/C(=C\c2ccc(Cl)cc2)C(=O)N1CCOc1ccc(Cl)cc1	Dicer inh 3.62
COc1ccc(C2Nc3c(C)cccc3-c3cc(C)nn32)cc1O (stereo unspecified)	Dicer inh 3.9
CCOC(=O)c1sc(S(C)=O)c2c1CC(c1ccccc1)CC2=O (stereo unspecified)	none
CC1=NN(c2ccccc2)C(=O)/C1=C/c1ccc(Cl)cc1Cl	none
ONC(=Nc1cccc(C(F)(F)F)c1)c1ccccc1	none
Cc1cc(C)c(C(=O)CC2(O)C(=O)Nc3ccc(C)cc32)c(C)c1 (stereo unspecified)	none
Nc1nc(Nc2cccc(F)c2)sc1C(=O)c1ccc(F)cc1	none
Cc1ccc2c(C)nc(Nc3ncc4c(n3)CC(c3ccco3)CC4=O)nc2c1 (stereo unspecified)	none
Cc1ccc(-c2cc3nccc(-c4cc(F)ccc4O)n3n2)cc1	none
FC(F)(F)c1cccc(NC(=S)Nc2cccnc2N2CCC(C(F)(F)F)CC2)c1	none
COC(=O)CN1c2ccccc2NC2=C(C(=O)CC(C)(C)C2)C1c1cccs1 (stereo unspecified)	none
O/N=C1\CCCc2[nH]c3ccccc3c21	Dicer inh 5.1
COc1c(Cl)cccc1-c1cn2ccc(C)cc2n1	Dicer inh 5.87
C/C(=C\C(=O)NCc1ccccc1)C(=O)O	none
COCCCN1C(=O)C(=O)/C(=C(\O)c2ccc(C)cc2)C12C(=O)N(C)c1ccccc12 (stereo unspecified)	none
O=C(c1cnn2c(C(F)F)cc(-c3ccccc3)nc12)N1CCCc2ccccc21	none
CCCc1cnc(N2CCCN(C(=S)Nc3ccc(C)cc3C)CC2)nc1	none
Oc1ccc(Cl)cc1-c1csnn1	none
Cc1noc(-c2ccc(Cl)cc2)c1C(=O)NNC(=O)c1ccc(C(F)(F)F)cc1	none
O=C(Nc1ccc(OCc2ccccc2)cc1)Oc1ccccc1N1CCCCC1	Dicer inh 4.81
CC(C)(C)CC(=O)Nc1nc2c(s1)C(=O)CC(C)(C)C2	none
COCCCn1c(=S)[nH]c2cc(Cl)ccc2c1=O	none
O=C(OCC#Cc1cc(C(F)(F)F)cc(C(F)(F)F)c1)c1ccc([N+](=O)[O-])cc1	none
O=C1C(Oc2ccccc2)C(c2ccc3c(c2)OCO3)N1CCc1ccc(Cl)cc1 (stereo unspecified)	none
Clc1cccc(Nc2nc(-c3ccncc3)nc3ccccc23)c1	none
Cn1c(=O)[nH]c(=O)c2c1nc(NCCO)n2CC(O)COc1ccccc1 (stereo unspecified)	none
CC1=C(C(=O)OCCc2ccccc2)C(c2ccc3c(c2)OCO3)C2=C(CC(C)(C)CC2=O)N1 (stereo unspecified)	none
CCOC(=O)c1c(C)oc2ccc(O)c(CN(C)C)c12	Dicer inh 4
CCOC(=O)c1cnn2c(C(F)F)cc(-c3ccc(C)cc3)nc12	Dicer inh 3.53
Cc1ccc(Cn2nc(C)ccc2=O)cc1	none
